# Assay results published in the supplement of paper PMC12632987.
# Whole data set: some 2,300 sequences, median “median log2 fold change of GCK-ALFA target abundance (FLAG IP / Myc IP barcode read proportion)” near 0.095, cut for the lowest 2% near -0.47. The sample holds the lowest values, similar sequences and a random draw of the others, so the mix is not that of the screen.
# B1: LC3A_3_1887 (protein)
# chain: MDEKIEETLKRLKEAGASEETLEAFKRVVEKLKARGWDEALNTLIEKVDELLDAPDEVRLAFLQDVLALLDTPGVSEEELIAGINELATLAKNEAEIIEL
# B2: LC3A_28_691 (protein)
# chain: SAIDETIARIRAQAEAALAAGEEALLEVTVPATATQEDIDRLIATIREAVERLAGVGKVYIVVDVESGVAQENITRLADALDELEAEYPNVTVVIALDED
# B3: LC3A_28_654 (protein)
# chain: EEVEKELKEALKEAEEAKKKKEPAVITIKVSGKVNEEELKKILETLEKIAELLKDIKGSAIIIDLDKDVKEEFKNKLIDKAEELEKKYPNVTVIIALEER
# B4: LC3A_3_1762 (protein)
# chain: MEAFIEAAAKELKEAGASEELIEKASRALRLLLERGLEETAKEFVKVLLELLKKSEELALDLAEDVLTLLETSTLSPEELAKAVRSEMNAALSEAEIEEL
# B5: LC3A_28_950 (protein)
# chain: MSIEENIEKALKEAKEAKEKNEPVVITLVLEDDPSEEAVEALIEAMEEIAELLKDIKGTTIIVDVSSKVKQEHIDAIADKGEEIEKKYPNINVIIALDED
# B6: LC3A_102_127 (protein)
# chain: EVEKLKKELLEKVKKEVEKLLEKDKSLSEEEKKKILELAEKLAEAKLENAEIEIQHGFVDIYLEDKAIELQEELEKIDKELAKKINEIIEKGVEEFRKKL
# B7: LC3A_free_46_2348 (protein)
# chain: YKAEILIDLLAKDKETLEKAVKEIVEEAKKIAEKYNLELEIKVKIEKLEDGSYYAEIEITLKGETEEDLQKAVNELINKIEEIAKKYGVAAIISYEIIKE
# B8: LC3A_28_708 (protein)
# chain: NPLEESIKKALEEAKAAAKAGESTVITIKVPGSATEEDIEKLIKALEEIAEITKDLPSTSIIIDVDGGVKQEHIDKIADAAEEIEKKYPNVTVIIALDET
# B9: LC3A_147_403 (protein)
# chain: YIVEADIDIITKNAKEEVLAAFEEIVEELKEKGYEVELEVEVEKLDEDTWYINVKIKVETETKEEAEEVADYIEDKIDEIEEKLKDKILASLISIEIIEE
# B10: LC3A_free_46_2366 (protein)
# chain: VKAEIDIDFLVETKEKAEELAKELEEEIKKIAEKYGVKVKIEVKIIKNPDGTYSLEIEIELEAENKETLQKAVNEIIDSIDKIAEKFNVSYIISVEIIDE
# B11: LC3A_28_934 (protein)
# chain: MTVEERIKKALEEAEKAAKAGEPVVITIKVTSKDTQEEIDKLIKTIKEIAEILKNVKGAAIIVDVDAGVPQERIDKIADTLEEIEKKYPNINAILALDED
# B12: LC3A_3_1490 (protein)
# chain: REELLERMRAVLEARGASPEQIAEVLEAAERLLELGYEETVETLIELFEANPDLDPLDIVTAVLITLEVAEEEDLSEEELVERAREIFENVREIEALDEN
# B13: LC3A_3_1491 (protein)
# chain: MEELLERMREVLEARGASEEQIEEVLEAVEELLELGYEETVEELIELFEANPDLDPEQIVTAVLITLEVAEEEDLSEEELVERARRIFEDVAEIEALDEE
# B14: LC3A_28_1022 (protein)
# chain: SALDEELEALRAEVEAALARGEDVLLEVTIKPTDSLEEVRRKMERVKEIALEASKRGKVDVLIDVEKGVSQEKIDIVMDAAEELEEEDPSVNVIIALEEE
# B15: LC3A_141_383 (protein)
# chain: MKKEFEMEATKETADEVFKFMEEVEKETLEMIKESGGKPVKMKVKITATNEKTGEVVEKEEEYIVTEENADLVADGIEIEVLSLLDRVGGKVKVKVTLES
# B16: LC3A_28_1063 (protein)
# chain: SKVEAEIKKALAEAKEAVAAGEEALVTITIDDSDSDEDVEKKLKTMEEIAELTKTLPRTTILVDIDSSRKEEISKKVSEVGDKLEKKYPNVTVIIALSEE
# B17: LC3A_147_511 (protein)
# chain: YEVEVDVDIITKDAEEEVIEEFKEIAEELKKKGYEVELEIEVEELENGITYIHVKITVKTETEEEAKEVANYILDKIDEIEEKLKDKILGSMISVEIIKK
# B18: LC3A_147_431 (protein)
# chain: YITTVDIDVLTKDAEEEVIKAAKEIEEELKAKGYEVELEIEVEELENGEKYIHIKITVKTETEEEAKEAADYIVDKFEELEEKLKDKILGSIISVEIEEA
# B19: LC3A_free_8_2456 (protein)
# chain: SSQKLVDTAVKLLEEMEKELTELAKKEGLSRLDILELELEIGSLIAEVISLVDKSPEEILETTKEGLEEIIELAKELGEEVAKLAEEKSKEIIEELEKLI
# Target: MAP1LC3A, Q9H492
# Assay: median log2 fold change of GCK-ALFA target abundance (FLAG IP / Myc IP barcode read proportion) (log2 ratio); each designed protein is fused to an ALFA-tag nanobody in HEK293 cells to bring the named protein to FLAG-tagged glucokinase (GCK); Myc marks an untargeted standard; higher = target protein stabilised (more abundant)
# Settings: target protein: 3xFLAG-MCP-GCK-ALFA reporter; HEK293 landing pad (RPLP)
# Procedure, shortened: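 Sequencing of reverse-transcribed, amplified circular RNA barcodes from anti-FLAG and anti-Myc immunoprecipitates provided the readout for an ALFA-nanobody-fused binder library recombined into HEK293 landing-pad cells. Those cells were induced with 2 μg mL^−1 doxycycline, transfected with a plasmid expressing a FLAG-tagged target and a Myc-tagged standard, and lysed after 48 h. Target abundance is the per-binder median log2 ratio of FLAG to Myc barcode read proportions. Only barcodes at a proportion of ≥10^−7 in both replicates and binders with ≥3 barcodes per replicate were kept, with a 10^−6 pseudocount added before the two replicates were pooled.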
row,Binder,median log2 fold change
1,B1,0.21
2,B2,-0.0472
3,B3,0.153
4,B4,0.226
5,B5,0.204
6,B6,-0.519
7,B7,-0.204
8,B8,0.0817
9,B9,-0.0503
10,B10,0.102
11,B11,0.252
12,B12,-0.342
13,B13,-0.577
14,B14,0.00506
15,B15,0.328
16,B16,0.0338
17,B17,-0.745
18,B18,0.117
19,B19,-0.163
